# Source: the supplement of paper PMC9694430
# Where a name gives a salt, the structure may show the parent alone.
# Assays:
# Assay in all cases: thermal shift delta Tm vs DMSO control; higher = stronger stabilization (binding)
# Conditions in all cases: 12.5 µM; protein concentration 2 µM
# [1] = test system: LOC_OS01G57100-cb003
# Summary of the method: (§1)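 Rice kinase domain constructs, made in E. coli and purified, were placed in 96-well plates at 2 μM in 19.5 μl of 100 mM potassium phosphate pH 7.5, 150 mM NaCl, 10% glycerol and 5 × SYPRO Orange, with compound in DMSO. A temperature ramp from 25°C to 95°C at 0.05°C/s was used for differential scanning fluorimetry. The melting temperature shift is a triplicate mean compared with DMSO-only protein, derived from Boltzmann fits.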
# [2] = test system: LOC_OS01G60330-cb001
# Summary of the method: as §1
# [3] = test system: LOC_OS01G60700-cb002
# Summary of the method: as §1
# [4] = test system: LOC_OS01G63280-cb003
# Summary of the method: as §1
# [5] = test system: LOC_OS01G67340-cb003
# Summary of the method: as §1
# [6] = test system: LOC_OS01G70970-cb002
# Summary of the method: as §1
# [7] = test system: LOC_OS02G07810-cb001
# Summary of the method: as §1
# [8] = test system: LOC_OS02G08530-cb003
# Summary of the method: as §1
# [9] = test system: LOC_OS02G14120-cb001
# Summary of the method: as §1
# [10] = test system: LOC_OS02G17970-cb001
# Summary of the method: as §1
# [11] = test system: LOC_OS02G45750-cb003
# Summary of the method: as §1
# [12] = test system: LOC_OS02G54510-cb004
# Summary of the method: as §1
# [13] = test system: LOC_OS03G04050-cb001
# Summary of the method: as §1
# [14] = test system: LOC_OS03G12390-cb001
# Summary of the method: as §1
# [15] = test system: LOC_OS03G27990-cb004
# Summary of the method: as §1
# [16] = test system: LOC_OS03G50450-cb001
# Summary of the method: as §1
# [17] = test system: LOC_OS03G50810-cb003
# Summary of the method: as §1
# [18] = test system: LOC_OS04G35114-cb001
# Summary of the method: as §1
# [19] = test system: T1, LOC_OS04G38480-cb003
# T1 sequence (whole entry): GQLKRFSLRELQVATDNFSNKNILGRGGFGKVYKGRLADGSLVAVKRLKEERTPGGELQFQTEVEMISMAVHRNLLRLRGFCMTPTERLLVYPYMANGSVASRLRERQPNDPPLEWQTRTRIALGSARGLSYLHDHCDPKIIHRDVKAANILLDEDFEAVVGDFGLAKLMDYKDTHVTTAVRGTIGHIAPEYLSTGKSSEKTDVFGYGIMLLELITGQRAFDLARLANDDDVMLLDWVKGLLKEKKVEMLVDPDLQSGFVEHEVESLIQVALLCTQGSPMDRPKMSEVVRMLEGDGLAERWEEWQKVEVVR
# Summary of the method: as §1
# [20] = test system: T2, LOC_OS04G41100-cb001
# T2 sequence (whole entry): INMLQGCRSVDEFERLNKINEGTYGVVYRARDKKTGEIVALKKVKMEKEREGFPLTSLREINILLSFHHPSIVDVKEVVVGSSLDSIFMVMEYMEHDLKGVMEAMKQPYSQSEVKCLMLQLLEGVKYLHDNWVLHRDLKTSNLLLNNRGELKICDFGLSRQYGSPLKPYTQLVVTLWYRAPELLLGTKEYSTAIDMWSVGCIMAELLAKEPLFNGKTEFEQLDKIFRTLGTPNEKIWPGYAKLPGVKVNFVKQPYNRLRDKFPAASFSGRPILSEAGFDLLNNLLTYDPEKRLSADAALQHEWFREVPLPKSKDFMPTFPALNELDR
# Summary of the method: as §1
# 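Note: purified Escherichia coli-expressed rice kinase domain construct.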
Structure (SMILES),thermal shift delta Tm [1] [°C],thermal shift delta Tm [2] [°C],thermal shift delta Tm [3] [°C],thermal shift delta Tm [4] [°C],thermal shift delta Tm [5] [°C],thermal shift delta Tm [6] [°C],thermal shift delta Tm [7] [°C],thermal shift delta Tm [8] [°C],thermal shift delta Tm [9] [°C],thermal shift delta Tm [10] [°C],thermal shift delta Tm [11] [°C],thermal shift delta Tm [12] [°C],thermal shift delta Tm [13] [°C],thermal shift delta Tm [14] [°C],thermal shift delta Tm [15] [°C],thermal shift delta Tm [16] [°C],thermal shift delta Tm [17] [°C],thermal shift delta Tm [18] [°C],thermal shift delta Tm [19] [°C],thermal shift delta Tm [20] [°C]
C=C[C@@](C)(/C=C/c1ccc(O)cc1)CCC=C(C)C [Bakuchiol],-0.4,0.36,0.05,0.51,-0.02,0.49,-0.84,0.6,0.29,0.27,-0.82,-0.05,0.71,-0.13,0.37,0.04,0.28,0.46,0.81,0.44
Cn1c(Nc2ccc(C(F)(F)F)cc2)nc2cc(Oc3ccnc(-c4ncc(C(F)(F)F)[nH]4)c3)ccc21,4.82,16.6,0.58,24.5,1.4,1.63,3.92,0.26,0.77,2.38,2.26,2.15,0.84,2.43,0.45,1.16,1.92,1.17,4.08,1.82
COc1ccc(-c2cc3nccn3c(Nc3ncccc3C(N)=O)n2)cc1OC,0.13,1.34,1.05,1.03,0.74,0.22,0.81,3.01,3.03,0.79,1.94,0.42,0.72,6.82,0.56,1.07,1.24,1.36,1.69,1.04
CO[C@H]1C[C@@H]2CC[C@@H](C)[C@@](O)(O2)C(=O)C(=O)N2CCCC[C@H]2C(=O)O[C@H]([C@H](C)C[C@@H]2CC[C@@H](OC(=O)C(C)(CO)CO)[C@H](OC)C2)CC(=O)[C@H](C)/C=C(\C)[C@@H](O)[C@@H](OC)C(=O)[C@H](C)C[C@H](C)/C=C/C=C/C=C/1C,1.06,1.91,0.66,0.23,-0.48,0.3,0.33,0.57,0.93,0.36,0.69,-0.04,0.5,-0.26,0.07,0.44,-0.05,-0.13,1.42,0.7
CCCCCCCCc1ccc(CCC(N)(CO)CO)cc1 [Fingolimod (FTY720) HCl],0.23,0.41,0.6,-1.03,-0.42,-0.82,-1.73,-0.4,-0.78,-0.74,-0.8,-0.96,-0.79,-1.7,-0.42,-0.24,-1.68,-0.12,0.32,0.19
Cc1ccc(NC(=O)c2ccc(CN3CCN(C)CC3)cc2)cc1Nc1nccc(-c2cccnc2)n1 [Imatinib Mesylate (STI571)],1,0.66,0.7,0.06,-0.58,-0.12,0.51,1.09,0.52,0.04,0.55,0.16,0.17,0.88,-0.03,-0.05,0.09,0.75,0.34,0.59
Cn1ncc(Cl)c1-c1cc(C(=O)N[C@H](CN)Cc2cccc(F)c2)sc1Cl,0.79,0.75,0.77,0.1,0.54,0.15,0.41,0.69,1.31,0.56,0.37,-0.08,0.33,0,0.16,0.15,-0.04,0.42,0.52,0.2
CCn1nc(C2CCN(C(=O)CCO)CC2)nc1-c1cnc(N)c(-c2nnc(C(C)(C)C)o2)n1,0.59,0.91,1.19,1.82,1.55,1.96,1.55,2.73,5.17,1.34,3.05,0.25,0.43,4.97,0.52,0.05,0.89,4.72,2.09,0.3
C[S+]([O-])c1ccc(-c2nc(-c3ccc(F)cc3)c(-c3ccncc3)[nH]2)cc1 (stereo not given),1.65,1.11,1.91,1.11,-0.03,0.63,1.46,1.44,1.3,0.84,1.21,0.81,1.08,0.78,0.58,0.08,0.32,1.35,1.26,1.23
COc1nccnc1NS(=O)(=O)c1ccc(NC(=O)/C=C/c2ccc([N+](=O)[O-])s2)cc1 [Necrosulfonamide],-1.39,1.46,1.17,0.16,0.36,-0.61,1.4,0.83,-0.66,2.48,-0.78,0.22,0.43,-0.66,1.32,-0.09,0.29,1.14,0.24,-0.12
CCNC(=O)Nc1ccc(-c2nc(N3CCOC[C@@H]3C)c3c(n2)C(C)(C)S(=O)(=O)C3)cc1,2.26,0.52,-0.02,0.04,0.5,0.57,-0.58,0.6,1.4,-0.21,0.42,0.08,0.36,0.06,0.16,0.41,0.16,0.29,1.39,0.2
C[C@H]1[C@H](C)CC[C@]2(C(=O)O)CC[C@]3(C)C(=CC[C@@H]4[C@@]5(C)C[C@@H](O)[C@H](O)[C@@](C)(CO)[C@@H]5CC[C@]43C)[C@H]12 [Asiatic Acid],2.35,0.45,0.54,-0.01,0.72,0.06,0.83,0.74,0.58,0.33,0.12,-0.04,0.11,-0.01,0.08,0.19,0.31,-0.09,0.96,0.3
CCCS(=O)(=O)Nc1ccc(F)c(C(=O)c2c[nH]c3ncc(Cl)cc23)c1F,0.54,2.26,1.16,5.8,-0.05,2.74,1.49,0.84,1.51,0.28,1.97,1.14,0.77,0.99,0.46,0.97,0.43,1.85,0.12,0.83
CC(C)S(=O)(=O)c1ccc2nccc(Nc3ccc4scnc4c3)c2c1,1.27,0.31,0.69,0.17,0.82,0.33,-0.59,1.18,1.58,1.42,1.88,0.89,0.51,0.9,0.22,0.37,0.61,2.38,2.44,0.32
COc1cc(N2CCN(C)CC2)ccc1Nc1nccc(-c2cn(C)c3cnccc23)n1,1.48,2,1.01,0.34,0.37,0.31,0.46,3.48,5.04,0.61,2.73,0.02,0.3,9.57,0.05,-0.05,1.79,4.35,1.32,0.51
CCN(CC)CCCC(C)Nc1nc(C)cc(Nc2ccc3nc(C)cc(N)c3c2)n1 (stereo not given),1.43,0.65,0.91,0.28,0.08,0.16,-0.06,0.57,0.93,0.8,1.05,0.18,0.55,-0.21,0.33,0.59,0.25,0.62,0.87,0.23
"Nc1nc2cc(-c3ccc4ncc(C(=O)N5CCOCC5)n4c3)ccc2o1 [Serabelisib (INK-1117,MLN-1117,TAK-117)]",1.55,0.93,0.36,0.07,1.26,1.33,0.05,1.17,2.02,0.23,1.65,0.12,0.57,0.22,0.37,0.93,0.42,1.85,0.6,0.51
Cc1cccc(Nc2nc(NC3CCCCC3N)ncc2C(N)=O)c1 (stereo not given),2.09,1.38,1.44,0.64,2.38,2.39,-0.08,4.25,4.75,0.86,0.65,1.67,0.03,2.43,3.15,4.23,1.34,0.3,1.83,0.73
O=c1cc(N2CCOCC2)oc2c(-c3cccc4c3sc3ccccc34)cccc12,0.74,0.23,-0.43,-0.77,-0.51,-0.71,-0.42,0.52,0.46,0.12,1.11,0.33,0.66,-0.18,0.6,0.91,0.32,0.58,0.87,-0.31
Nc1nccc(Oc2ccc(NC(=O)c3c[nH]cc(-c4ccc(F)cc4)c3=O)cc2F)c1Cl,2.6,1.42,1.09,7.56,2.23,6.22,1.41,2.08,8.06,1.52,1.54,0.77,0.58,0.55,0.24,0.31,1.15,0.58,2.79,3.39
Cc1ccc(Nc2cc(N[C@@H]3CCCC[C@@H]3N)nnc2C(N)=O)nc1C,2.34,1.23,1.25,0.77,0.39,2.01,0.12,2.54,5.04,1.48,2.16,0.73,0.52,2.19,1.5,1.66,1.11,1.06,1.11,0.51
CNc1nc(Nc2cnn([C@H]3CCN(C4COC4)C[C@@H]3F)c2Cl)ncc1C(F)(F)F,0.76,2.09,0.99,0.1,0.67,1.35,0.49,2.55,2.26,0.35,10.5,0.35,0.37,9.14,2.39,5.54,4.12,4.01,3.09,0.6
Cn1cc(-c2ccc3nnc(Sc4ccc5ncccc5c4)n3n2)cn1,0.37,0.34,1.28,0.23,0.43,0.3,0.16,1.1,1.81,0.07,0.93,0.23,0.63,-0.22,0.45,0.82,0.32,0.81,1.04,0.48
O=C(Nc1ccc(OC(F)(F)F)cc1)c1sccc1NCc1ccnc2ccccc12,0.93,2.48,0.05,6.18,0.22,1.27,1.03,0.68,0.49,0.48,0.52,4.36,0.44,0.88,0.45,0.51,0.48,0.29,0.95,0.59
